INS-1E GSIS act: primary screen for activators of insulin secretion dependent on glucose, INS-1E cells, GLuc reporter luminescence | activation, % at 16.6 µM | 370,000 compounds, 0.61% hits | INS-1E GLuc reporter insulin secretion, 2-3 h;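 active = lowest replicate activation of at least 40%, so every replicate reaches that level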;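 note: 0% = median of neutral control wells and 100% = median of IBMX positive control wells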
hiPSC survival: hiPSC single-cell survival enhancement; ATPlite luminescence; 100% = ROCK inhibitor wells, 0% = DMSO; survival enhancement, % at 20 µM; 360,000 compounds, 0.044% hits; AID 602274; in the data active = survival enhancement above about 18%;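 note: cells exposed to compounds for 16 hours before the ATP read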
ARNT TACC3 PPI: disruptors of human ARNT/TACC3 interaction; inhibition, % at 9.99 µM; AID 623870; AlphaScreen His-ARNT PAS-B/GST-TACC3 binding, luminescence; TACC3 fragment carries E629A point mutation; 390,000 compounds, 0.66% hits;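 active = mean inhibition of replicates at least 50% and at least half of replicates each reaching 50%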;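 note: 0% = complete ARNT plus TACC3 wells and 100% = ARNT alone without TACC3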
ABCB6 inh MLPCN: inhibitors of human ABC transporter ABCB6; fluorescence ratio to DMSO, % at 10 µM; 360,000 compounds, 0.19% hits; K562-ABCB6 porphyrin accumulation, flow cytometry, 1 h; stronger effect = lower value;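 active = fluorescence ratio to DMSO below 75%, the collection mean minus 3 SD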;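 note: signal is porphyrin accumulated inside mitochondria; 100% equals median channel fluorescence of DMSO control wells; lower ratio means ABCB6 inhibition with less porphyrin fluorescence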
NRP1-CendR mod: alters CendR peptide binding to human NRP-1. inhibition, % at 25 µM. 360,000 compounds, 0.85% hits. FAM-RPARPAR peptide binding to NRP-1, fluorescence polarization;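 active = inhibition or corrected inhibition above about 18%, plus a signal ratio from 0.5 to 1.5, limit read from the data, passing the limit was not always enough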
Target sequence (O14786 whole entry, looked up): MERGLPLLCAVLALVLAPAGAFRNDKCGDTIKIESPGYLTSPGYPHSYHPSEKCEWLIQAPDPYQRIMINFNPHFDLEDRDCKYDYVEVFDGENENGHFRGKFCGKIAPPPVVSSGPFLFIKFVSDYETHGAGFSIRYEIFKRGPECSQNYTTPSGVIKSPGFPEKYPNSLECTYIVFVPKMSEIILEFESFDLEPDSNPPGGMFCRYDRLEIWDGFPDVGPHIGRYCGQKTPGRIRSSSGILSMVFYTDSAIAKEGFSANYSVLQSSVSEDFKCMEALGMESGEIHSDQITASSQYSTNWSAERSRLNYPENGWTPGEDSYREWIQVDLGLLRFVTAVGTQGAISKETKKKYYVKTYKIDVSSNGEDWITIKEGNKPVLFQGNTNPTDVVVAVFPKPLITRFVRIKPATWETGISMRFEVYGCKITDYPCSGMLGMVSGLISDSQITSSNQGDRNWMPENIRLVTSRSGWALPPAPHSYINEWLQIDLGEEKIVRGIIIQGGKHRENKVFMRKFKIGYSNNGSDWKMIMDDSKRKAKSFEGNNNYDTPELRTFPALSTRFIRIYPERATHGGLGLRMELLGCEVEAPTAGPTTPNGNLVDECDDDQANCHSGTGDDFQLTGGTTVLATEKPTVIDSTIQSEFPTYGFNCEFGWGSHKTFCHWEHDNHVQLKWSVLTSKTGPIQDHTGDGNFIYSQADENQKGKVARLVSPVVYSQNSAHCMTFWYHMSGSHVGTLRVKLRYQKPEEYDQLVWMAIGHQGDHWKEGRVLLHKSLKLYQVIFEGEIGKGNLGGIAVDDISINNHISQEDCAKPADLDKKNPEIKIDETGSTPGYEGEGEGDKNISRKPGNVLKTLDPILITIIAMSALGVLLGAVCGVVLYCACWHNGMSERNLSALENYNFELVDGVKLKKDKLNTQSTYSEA
An asterisk follows results filed as active; x = not tested or not shown; + = active, no number. Shown are actives, neighbours in structure and some others; about 1.8% of the full set was active somewhere.

SMILES	INS-1E GSIS act	hiPSC survival	ARNT TACC3 PPI	ABCB6 inh MLPCN	NRP1-CendR mod
COc1ccc(C(=O)c2cc(OC)c(OC)c(OC)c2)cc1OC	x	-2	x	103	-1
CCOC(=O)C1=C(C)N(c2ccc(C)cc2)C(=O)/C1=C\c1cccs1	x	4	13	84	14
C/C(O)=c1/c(=O)nc2cccc3c2=c1c1ccccc1c3=O	24	1	46*	93	16
On1ccccc1=S	87*	-3	+	100	0
CC(C)c1ccc(NC2CCCN(C(=O)c3cscn3)C2)cc1 (centres undefined)	-6	1	-1	97	21*
CCOc1ncccc1C(=O)OCC(=O)NCCCc1ccccc1	54*	0	2	95	-2
COc1ccccc1C1N=C(c2ccccc2C)NO1 (centres undefined)	9	-1	-3	88	14
CCCSc1ccc([C@H]2N[C@@](C)(C(=O)OC)[C@H]3C(=O)N(C)C(=O)[C@@H]23)cc1OC	10	3	-4	99	28*
O=C(CN1C(=O)CSC1=O)NCc1ccccc1	-8	2	-6	105	27*
CS(=O)(=O)c1nc(S(=O)(=O)c2ccc(Cl)cc2)c(N2CCCCCC2)s1	47*	0	1	90	0
COc1ccc(C(O)c2nc(-c3ccc4ccccc4c3)cs2)cc1 (centres undefined)	-1	-2	x	95	33*
O=C(NC1CCCC1)C(c1ccco1)N(Cc1ccccc1)C(=O)c1csnn1 (centres undefined)	x	-2	0	94	0
COc1ccnc(CSC(N)=Nc2ccccc2OC)c1	x	-1	62*	93	6
COCCNC(=S)NN(c1ccccc1)c1ccccc1	4	0	1	94	10
CC(=O)N(C)C[C@@H]1Oc2cc(-c3ccccc3F)ccc2S(=O)(=O)N([C@H](C)CO)C[C@@H]1C	20	x	4	x	x
Cc1ccc(N(Cc2cc3ccccc3[nH]c2=O)S(=O)(=O)c2ccccc2)cc1	6	0	-1	92	-6
Cc1nc2ccccc2c2nc(NC(=O)C(F)(F)F)nn12	50*	-1	-1	97	-2
CCN(CC)CCCNc1ccc2ncn3c4ccc(O)cc4c(=O)c1c23	-10	-5	74*	930	145
CN1C(=O)c2oc3ccccc3c(=O)c2C1c1ccncc1 (centres undefined)	x	-2	93*	98	-1
COCCOC(=O)N1C(=O)[C@@]2(c3ccccc31)[C@H](C(=O)N1CCN(c3ncccn3)CC1)[C@H]1C(=O)O[C@H](c3ccccc3)[C@H](c3ccccc3)N1[C@@H]2c1ccccc1OCCO	x	x	16	x	x
CCN1CCN(c2ncc(C(=O)Nc3cc(Cl)c(OC)cc3OC)c3ccccc23)CC1	9	1	-6	97	-17
COc1cc(CNC(C)(C)CO)cc(Br)c1OCc1ccc(Cl)cc1	-17	-3	4	96	30*
CCCNC(=O)N1CC2(C1)[C@H](c1ccccc1)[C@@H](CO)N2C(=O)C1CCCC1	1	x	x	x	x
C[C@H]1CN(C)C(=O)c2cccc(NS(C)(=O)=O)c2O[C@H]1CN(C)S(C)(=O)=O	0	x	x	x	x
C=C1C(=O)OC2C1CCC(C)=C1C(=O)C3OC3(C)C12 (centres undefined)	134*	27*	-20	98	6
SMILES	INS-1E GSIS act	hiPSC survival	ARNT TACC3 PPI	ABCB6 inh MLPCN	NRP1-CendR mod
O=C1CC(=O)N(CCNc2ncc(C(F)(F)F)cc2Cl)C(=O)N1	x	-1	-3	90	-28
Cc1oc(-c2ccc(F)cc2)nc1CN(Cc1ccccn1)CC1CCCO1 (centres undefined)	-1	0	50*	106	-12
Cc1ccc(NC2=CC(=O)C(=O)c3ccccc32)cc1	x	0	5	104	3
O=c1[nH]c2cc(Cl)ccc2n(CCNc2ncc(C(F)(F)F)cc2Cl)c1=O	72*	-2	-6	101	2
O=C(c1ccccc1F)N1CCN(Cc2ccccc2F)CC1	x	-3	-10	95	29*
COc1cccc(CNC(=O)c2cccnc2Sc2ccccc2)c1	48*	0	-6	94	2
CCCCOc1ccc(C2(C)NC(=O)NC2=O)cc1 (centres undefined)	-8	0	-14	97	-2
CCOC(=O)c1ccccc1NC(=O)c1n[nH]c(=O)c2ccccc12	82*	0	-6	86	-6
CCCN(C)C[C@H]1Oc2cc(C#CCOC)ccc2S(=O)(=O)N([C@@H](C)CO)C[C@H]1C	6	x	7	x	x
O=C(NCc1ccccc1)C(c1cccnc1)N(C(=O)c1ccccn1)c1ccccc1F (centres undefined)	6	0	-6	96	26*
CCCCOC(=O)c1cc(=O)[nH]c2ccccc12	58*	5	-12	106	4
COc1ccc(N(C(=O)c2ccncc2)S(=O)(=O)c2cccc([N+](=O)[O-])c2)cc1	-12	1	-2	96	19*
CS(=O)(=O)Nc1ccc2c(c1)[C@@H]1C[C@@H](CC(=O)NC3CCCC3)O[C@@H](CO)[C@@H]1O2	27	x	-1	x	x
Nc1nc2nn(-c3ccccc3)nc2c(=O)[nH]1	-5	0	-1	95	-3
COc1cc2ccccc2cc1C(=O)Nc1ccc2oc(=O)ccc2c1	156*	0	-6	94	6
Cc1ccc(NC(=O)Cn2c(=O)c(C)nc3ccccc32)cc1	13	0	-3	105	-22
C[C@@H]1CN([C@@H](C)CO)C(=O)Cc2cc(NC(=O)Nc3cccc4ccccc34)ccc2O[C@@H]1CN(C)S(=O)(=O)c1ccccc1	4	x	x	x	x
FC(F)(F)C1CC(c2cccs2)Nc2ncnn21 (centres undefined)	x	-1	4	93	30*
O=C(OCc1c(-c2ccccc2)ncc2ccccc12)c1ccc(Br)cc1	24	-1	-1	97	-5
Cc1ccc(S(=O)(=O)Oc2ccccc2[N+](=O)[O-])cc1	x	-1	9	105	20*
O=C(CSc1cccc2cccnc12)OCC(=O)c1ccccc1	14	-1	53*	100	0
COC(=O)c1ccccc1NCCO	120*	0	1	97	1
Cn1nc(C(=O)Nc2cccnc2)c2ccccc2c1=O	x	-1	46*	100	-6
COCC(=O)N1[C@H](CO)[C@@H](c2ccc(-c3ccccc3)cc2)C12CN(C(C)=O)C2	-1	x	x	x	x
CC(C)CC(=O)NC(=S)NNC(=O)c1ccc(NC(=O)C2CCCCC2)cc1	-11	-1	68*	97	17
C[C@@H]1CN([C@@H](C)CO)C(=O)c2cc(NC(=O)CCN3CCOCC3)ccc2O[C@@H]1CN(C)Cc1ccc(C(=O)O)cc1	5	x	-28	x	x
OC(c1ccccc1)(c1ccccc1)C1CCN(CCCOc2ccc(-c3ccc(F)cc3F)cc2)CC1	249*	x	x	x	x
CCCC(=O)Nc1ccc2c(c1)OC[C@@H](C)N(C)C[C@@H](C)[C@H](OC)CN(C)C2=O	11	x	x	x	x
COc1ccc(C(=O)CCS(=O)(=O)c2ccc(F)cc2)cc1OC	60*	0	1	100	-8

Screening data as filed in PubChem BioAssay.
